Most compounds without a hit are left out; they make up all but 3.5% or so of the library.
Mtb bLac sens = beta-lactam sensitization of Mtb H37Rv | M. tuberculosis H37Rv growth with meropenem, percent inhibition | inhibition, % at 25 µM | actives 0.27% (n = 330,000) | AID 434955; call rule not given here;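 note: growth measured after seven days incubation then overnight dye step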
Rv3671c protease = Rv3671c (M. tuberculosis) protease inhibition | P9WHR9 | inhibition, % at 5.96 µM | actives 0.048% (n = 320,000); in the data active = inhibition above about 38%;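 note: extracellular domain of Rv3671c used as enzyme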
UGM FP inh = blocks M. tuberculosis UGM enzyme. purified UGM, fluorescence polarization probe displacement. inhibition, % at 10 µM. actives 0.06% (n = 320,000); in the data active = inhibition above about 10%, passing the limit was not always enough; inconclusive = no clear call, values can overlap the other calls
Target sequence (P9WIQ1 whole entry, looked up): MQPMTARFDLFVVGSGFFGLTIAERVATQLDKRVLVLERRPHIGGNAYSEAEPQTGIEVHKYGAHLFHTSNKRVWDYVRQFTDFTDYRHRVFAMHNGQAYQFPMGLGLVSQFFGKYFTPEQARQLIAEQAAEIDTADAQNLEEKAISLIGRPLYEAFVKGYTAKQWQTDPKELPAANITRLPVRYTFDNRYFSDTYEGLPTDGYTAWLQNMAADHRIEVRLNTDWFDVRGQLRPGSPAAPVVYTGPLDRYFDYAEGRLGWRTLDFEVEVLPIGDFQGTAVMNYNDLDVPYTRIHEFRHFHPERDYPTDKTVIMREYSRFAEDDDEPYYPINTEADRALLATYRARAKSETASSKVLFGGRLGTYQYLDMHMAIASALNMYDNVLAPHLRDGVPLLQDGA
GDH-TPI counter-1 = counter-screen for M. tuberculosis FBA inhibitors: GDH-TPI coupled enzymes. GDH-TPI coupled enzyme counterscreen, NADH absorbance. inhibition, % at 4.8 µM. actives 1.2% (n = 360,000); in the data active = inhibition above about 30%
FBA Mtb inh = inhibitors of M. tuberculosis fructose-bisphosphate aldolase; P9WQA3; purified M. tuberculosis FBA, fluorescence read-out; inhibition, % at 1 µM; actives 2.3% (n = 360,000)
Mtb FBA confirm = Mtb FBA inhibition, confirmed | actives 78% (n = 5,600) | purified M. tuberculosis FBA, fluorescence read-out | AID 651616 | shares compounds with FBA Mtb inh | inhibition, % at 1 µM
GDH-TPI counter-2 = inhibits GDH-TPI coupling enzymes, flagging Mtb FBA hits; shares compounds with FBA Mtb inh; GDH-TPI coupled enzyme counterscreen, fluorescence; inhibition, % at 1 µM; actives 81% (n = 5,600); in the data active = inhibition above about 10%
Hits are given with their value; 0 = inactive; ? = inconclusive; - = no result shown; + = active, no number. Cut-off read from the data, not from the text of the source, unless noted: active = inhibition above about 27%; inactive = the rest.

SMILES	Mtb bLac sens	Rv3671c protease	UGM FP inh	GDH-TPI counter-1	FBA Mtb inh	Mtb FBA confirm	GDH-TPI counter-2
COc1ccccc1C(=O)Nc1ccc2c(c1)C(=O)NC2=O	0	0	0	0	0	-	-
CCOc1ccc2oc(-c3ccccc3)c(C(=O)N(C)C)c2c1	0	0	0	0	49.7	0	0
Cc1ccc2nc(-c3ccc(NC(=O)CSc4nccc(=O)[nH]4)cc3)sc2c1	0	0	0	0	52.7	+	+
O=C(NCCc1cnccn1)C1CCC(=O)N(Cc2ccc(Cl)cc2)C1 (stereo not given)	0	0	0	0	0	-	-
Cc1ccc(N=Cc2ccc(N(C)C)cc2)cc1C	0	0	0	0	0	-	-
COc1ccc(-c2cn3ccc4ccccc4c3n2)cc1	0	0	0	0	44.0	0	0
Cc1nc([N+](=O)[O-])c(N2CCN(Cc3ccccc3)CC2)n1Cc1ccccc1	0	0	0	0	0	-	-
COc1ccccc1CNC(=O)CN1C(=O)NC2(CCCc3ccccc32)C1=O (stereo not given)	0	0	0	0	0	-	-
CCS(=O)(=O)c1ncc(Cl)c(C(=O)Nc2ccc(S(=O)(=O)N3CCC(C)CC3)cc2)n1	0	0	0	0	0	-	-
Cc1ccc2c(c1)CCCN2C(=O)c1cc(C)on1	0	0	0	0	0	-	-
CCCN(Cc1nnc(-c2cccs2)o1)C(=O)c1cccc(S(=O)(=O)N2CCOCC2)c1	0	0	0	0	0	-	-
Brc1ccc(-c2nnc(-c3ccco3)o2)cc1	0	0	0	0	60	149	145
CCS(=O)(=O)Nc1cccc(C2=NN(S(=O)(=O)CC)C(c3cccs3)C2)c1 (stereo not given)	0	0	0	0	0	-	-
CCOC(=O)c1[nH]c2ccc(C(=O)OC)cc2c1C(=O)OCC	0	0	0	0	45.9	113.7	93.2
CCOC(=O)C1CCN(C(=O)c2ccc3c(=O)n4nc(Nc5ccccc5)sc4nc3c2)CC1	-	-	-	0	0	-	-
Cc1c(Nc2c3ccccc3nc3ccccc23)c(=O)n(-c2ccccc2)n1C	0	0	0	0	109	0	0
COc1ccccc1OCC(=O)Nc1nc(C)c(C)s1	0	0	0	0	0	-	-
CCOc1ccc(NC(=O)CN(C)C(=O)c2ccc(NC3CC3)c([N+](=O)[O-])c2)cc1OCC	0	0	0	0	0	-	-
CC1(C)Cc2c(c(-c3ccco3)nc3sc4c(NCCN5CCOCC5)ncnc4c23)CO1	0	0	0	34.5	27.4	0	0
O=C(N/N=C1/C(=O)c2cccc3cccc1c23)c1ccc(Cl)cc1	0	0	0	0	80	79	62
Cc1cc(N2CCN(C)CC2)nc2ccc(NC(=S)N3CCN(c4ccc(Cl)cc4)CC3)cc12	0	0	0	0	27	135	128
O=C1OCC2=C1C(c1ccc(F)cc1)c1cc3c(cc1N2)OCCO3 (stereo not given)	-	-	-	36.6	73.9	+	137.4
O=C1OCc2cccc3cccc1c23	0	0	0	0	50	198	174
CCc1cc(=O)oc2cc(C)cc(OCC(=O)C(C)(C)C)c12	0	0	0	0	65.3	126.2	105.5
CCc1ccc2nc(N(CCCN(C)C)C(=O)c3ccc(C(=O)c4ccccc4)cc3)sc2c1	0	0	0	0	0	-	-
SMILES	Mtb bLac sens	Rv3671c protease	UGM FP inh	GDH-TPI counter-1	FBA Mtb inh	Mtb FBA confirm	GDH-TPI counter-2
Cc1cc2nc(-c3ccc[nH]c3=O)n(Cc3ccccc3F)c2cc1C	0	-	0	0	0	-	-
Cc1ccc(-c2[nH]n3c(=O)c4c(nc3c2C)CCCC4)cc1	0	0	0	0	0	-	-
COc1ccc(C(=O)Cc2ccc3c(c2)OCO3)c(O)c1	0	0	0	0	0	-	-
CC(C)c1ccc(C(=O)Nc2ccc(CN3CCOCC3)cc2)cc1	0	0	0	0	69.0	195.6	191.3
CCS(=O)(=O)Nc1ccc(C2=NN(S(=O)(=O)CC)C(c3cccs3)C2)cc1 (stereo not given)	0	0	0	0	49	147	130
Cn1c(/C=C/c2ccccc2)nc2ccccc21	0	0	0	0	48	199	168
CCOC(=O)CNC(=O)c1ccc2[nH]c3ccccc3c2c1	0	0	0	0	60.5	0	0
Cc1cc2nc(CS(=O)(=O)c3ccccc3)cc(=O)n2[nH]1	0	0	0	0	0	-	-
O=[N+]([O-])c1ccccc1/C=C/C=N/n1c(-c2ccccc2F)n[nH]c1=S	0	0	0	0	0	-	-
O=C(c1cccc(-c2cccc3nccn23)c1)N1CCOCC1	-	-	-	0	0	-	-
Cc1ccc2nc(N(CCCN(C)C)C(=O)c3ccc4ncsc4c3)sc2c1	0	0	0	0	0	-	-
CC1=CC=CC2=NC(=O)CC(C)(C(=O)N(CC(=O)NC3CCCC3)c3ccccc3C)N12 (stereo not given)	0	0	0	0	110.1	121.0	95.3
CC(Sc1nnnn1-c1ccc(O)cc1)C(=O)NC1CCCCC1C (stereo not given)	0	0	0	0	0	-	-
CCCCn1nc2cc(C(=O)NCC3CC3)ccc2c1OCC	0	0	0	0	88	144	116
Cc1ccccc1C(=O)Nc1ccc2c(c1)C(=O)NC2=O	0	0	0	0	38.8	0	0
Cc1cc(=O)oc2c3c(cc(OCC(=O)NC4CC4)c12)OC(C)(C)CC3	0	0	0	0	75	52	29
O=C1[C@H]2C(c3ccccc3)=NN(c3ccccc3)[C@H]2C(=O)N1c1ccccc1	0	0	0	0	31.1	66.8	58.6
CC(NC(=O)C1CCCN(S(=O)(=O)c2cccc3nonc23)C1)c1ccccc1 (stereo not given)	0	0	0	0	0	-	-
COc1ccc(/C=C2\OC(=O)c3c(OC)cccc32)cc1OC	0	0	0	0	30.4	124.8	96.6
N#C/C(=C\c1cccc(Cl)c1)c1n[nH]c(Cn2cncn2)n1	0	0	0	0	38.9	56.7	43.1
CC1CCC(N2CCN(S(C)(=O)=O)CC2)CC1 (stereo not given)	0	0	0	0	56.2	110.2	102.0
COc1ccccc1CCC(=O)OCC(=O)Nc1ccc(C(N)=O)cc1	0	0	0	0	0	-	-
Cc1nn(CC(=O)Nc2ccc3c(c2)nc2n3CCN(C3CCCCC3)C2)c(=O)c2ccccc12	0	0	0	0	50.9	129.6	101.4
CC1CCCC(C)N1C(=O)CSc1nnc(COc2ccc(F)cc2)o1 (stereo not given)	0	0	0	0	0	-	-
CCCn1nc2cc(C(=O)NC3CCc4ccccc43)ccc2c1OCC (stereo not given)	0	0	0	0	40	71	64
